Results reported in PubChem BioAssay (EPA / NIEHS).
Records with an inconclusive call do not appear. Calls of active or inactive are those of the source. Rule for the calls, unless noted: active = hit-call score of the fitted dose curve at least 0.9, where 1 is the maximum; inactive = score below 0.9.

How the values were obtained:
[1] = molecular target: Estrogen-related receptor gamma (Homo sapiens) (UniProt P62508); assay: ATG_ERRg_TRANS: Attagene TRANS-FACTORIAL HepG2 Assay for human Estrogen-Related Receptor gamma (ERRg) (AID 2282977; active = hit-call score of the fitted dose curve at least 0.9, where 1 is the maximum;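 note: hits increase reporter signal over DMSO so potencies reflect activators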); settings: HepG2 Attagene TRANS reporter, ERRg transactivation
Estrogen-related receptor gamma (Homo sapiens), sequence (P62508 whole entry, looked up, the tested form may be a part): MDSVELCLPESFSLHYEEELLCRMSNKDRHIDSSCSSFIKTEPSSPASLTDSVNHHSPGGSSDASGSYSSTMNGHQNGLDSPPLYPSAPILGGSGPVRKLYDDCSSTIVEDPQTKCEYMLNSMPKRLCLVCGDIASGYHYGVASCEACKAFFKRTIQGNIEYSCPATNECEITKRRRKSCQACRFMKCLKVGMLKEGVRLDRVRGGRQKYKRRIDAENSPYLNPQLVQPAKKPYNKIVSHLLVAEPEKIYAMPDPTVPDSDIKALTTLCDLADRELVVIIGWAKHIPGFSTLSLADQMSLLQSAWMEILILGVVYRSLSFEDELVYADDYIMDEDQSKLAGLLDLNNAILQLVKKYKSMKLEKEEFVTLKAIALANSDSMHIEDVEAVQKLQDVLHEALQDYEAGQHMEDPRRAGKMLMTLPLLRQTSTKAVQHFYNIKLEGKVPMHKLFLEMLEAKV
Outline: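 Transient HepG2 transfectants, 24 h compound exposure, GAL4-UAS reporter mRNA by RT-PCR/6-FAM labelling/capillary electrophoresis; positive direction vs DMSO.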

[2] = molecular target: Oxysterols receptor LXR-alpha (Homo sapiens) (UniProt Q13133); assay: ATG_LXRa_TRANS: Attagene TRANS-FACTORIAL HepG2 Assay for human Liver X Receptor alpha (LXRa) (AID 2282980; active = hit-call score of the fitted dose curve at least 0.9, where 1 is the maximum); settings: HepG2 Attagene TRANS reporter, LXRa transactivation
Oxysterols receptor LXR-alpha (Homo sapiens), sequence (Q13133 whole entry, looked up, the tested form may be a part): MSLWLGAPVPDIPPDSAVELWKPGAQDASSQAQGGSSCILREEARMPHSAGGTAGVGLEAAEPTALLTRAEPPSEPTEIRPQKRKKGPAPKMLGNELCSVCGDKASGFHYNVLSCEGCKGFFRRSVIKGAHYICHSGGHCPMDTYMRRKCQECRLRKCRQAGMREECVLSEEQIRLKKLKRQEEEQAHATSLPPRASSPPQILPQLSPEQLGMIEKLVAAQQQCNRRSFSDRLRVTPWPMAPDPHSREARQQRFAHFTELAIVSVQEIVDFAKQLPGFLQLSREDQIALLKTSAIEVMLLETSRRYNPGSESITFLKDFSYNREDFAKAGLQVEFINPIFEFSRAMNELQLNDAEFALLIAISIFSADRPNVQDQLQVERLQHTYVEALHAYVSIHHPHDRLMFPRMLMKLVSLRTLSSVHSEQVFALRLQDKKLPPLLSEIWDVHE
Outline: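 In this multiplexed TRANS system, compounds act on HepG2 cells carrying GAL4-UAS reporter units and a receptor-GAL4 fusion for 24 h. Induced reporter RNA is amplified, fluorescently labelled and sized by capillary electrophoresis, with DMSO as baseline.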

[3] = ATG_M_06_TRANS: Attagene TRANS-FACTORIAL HepG2 Assay for M06 Transcription Factor (Internal Marker) (AID 2282983; active = hit-call score of the fitted dose curve at least 0.9, where 1 is the maximum); settings: HepG2 Attagene TRANS M06 internal marker reporter
Outline: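 Internal-marker background readout from a multiplexed TRANS reporter system in HepG2; 24 h dosing; mRNA induction quantified by RT-PCR plus capillary electrophoresis fluorescence; DMSO as negative control and baseline.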

[4] = molecular target: Nuclear receptor subfamily 4 group A member 2 (Homo sapiens) (UniProt P43354); assay: ATG_NURR1_TRANS: Attagene TRANS-FACTORIAL HepG2 Assay for human Nuclear Receptor Related Protein 1 (NURR1) (AID 2282985; active = hit-call score of the fitted dose curve at least 0.9, where 1 is the maximum); settings: HepG2 Attagene TRANS reporter, mRNA readout
Nuclear receptor subfamily 4 group A member 2 (Homo sapiens), sequence (P43354 whole entry, looked up): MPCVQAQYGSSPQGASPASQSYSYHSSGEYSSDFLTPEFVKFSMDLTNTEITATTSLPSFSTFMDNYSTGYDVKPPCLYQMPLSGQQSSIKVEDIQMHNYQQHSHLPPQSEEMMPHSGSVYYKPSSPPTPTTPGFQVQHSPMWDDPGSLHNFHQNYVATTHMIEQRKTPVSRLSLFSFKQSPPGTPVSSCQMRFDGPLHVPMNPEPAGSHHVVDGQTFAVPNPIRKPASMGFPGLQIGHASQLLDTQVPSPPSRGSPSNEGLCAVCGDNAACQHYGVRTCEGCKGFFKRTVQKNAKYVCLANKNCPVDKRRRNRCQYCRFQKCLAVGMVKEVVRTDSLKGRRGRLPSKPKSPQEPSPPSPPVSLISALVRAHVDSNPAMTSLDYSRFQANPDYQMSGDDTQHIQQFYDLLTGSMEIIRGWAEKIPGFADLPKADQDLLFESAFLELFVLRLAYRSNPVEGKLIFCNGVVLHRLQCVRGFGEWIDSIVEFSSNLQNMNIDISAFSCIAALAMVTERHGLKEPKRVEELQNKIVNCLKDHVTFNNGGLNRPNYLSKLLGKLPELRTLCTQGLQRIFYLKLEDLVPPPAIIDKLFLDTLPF
Outline: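 HepG2 / transient MRTU transfection / 24 h compound exposure / RT-PCR + CE fluorescence of reporter mRNA / gain-of-signal vs DMSO.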

[5] = molecular target: Transcriptional activator Myb (Homo sapiens) (UniProt P10242); assay: ATG_Myb_CIS: Attagene CIS-FACTORIAL HepG2 Assay for human Myeloblastosis (Myb) Proto-Oncogene Transcription Factor (AID 2282986); settings: HepG2 Attagene CIS-FACTORIAL Myb reporter transcription; actives raise or lower the signal
Transcriptional activator Myb (Homo sapiens), sequence (P10242 whole entry, looked up): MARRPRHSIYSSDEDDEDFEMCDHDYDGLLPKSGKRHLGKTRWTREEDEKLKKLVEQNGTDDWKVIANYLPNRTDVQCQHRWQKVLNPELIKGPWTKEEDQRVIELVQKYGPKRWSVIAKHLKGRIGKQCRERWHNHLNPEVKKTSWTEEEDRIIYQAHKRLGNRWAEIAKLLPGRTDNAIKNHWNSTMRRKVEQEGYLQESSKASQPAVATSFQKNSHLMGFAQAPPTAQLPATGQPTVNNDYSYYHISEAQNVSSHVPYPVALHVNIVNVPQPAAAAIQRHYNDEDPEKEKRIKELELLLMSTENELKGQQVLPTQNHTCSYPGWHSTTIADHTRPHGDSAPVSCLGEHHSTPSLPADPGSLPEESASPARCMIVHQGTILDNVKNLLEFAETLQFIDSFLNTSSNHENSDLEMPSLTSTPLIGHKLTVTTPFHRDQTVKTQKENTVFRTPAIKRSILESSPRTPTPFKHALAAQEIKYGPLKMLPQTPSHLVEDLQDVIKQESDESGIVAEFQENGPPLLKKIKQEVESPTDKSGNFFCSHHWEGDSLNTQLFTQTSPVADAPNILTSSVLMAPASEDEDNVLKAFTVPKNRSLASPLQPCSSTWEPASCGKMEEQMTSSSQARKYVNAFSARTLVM
Outline: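 Transiently transfected HepG2 cells carrying a multiplexed cis-promoter reporter set report endogenous Myb activity after 24 h compound exposure. Reporter mRNA is read by RT-PCR with capillary electrophoresis of fluorescent products, fitted bidirectionally against DMSO.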

[6] = molecular target: Nuclear respiratory factor 1 (Homo sapiens) (UniProt Q16656); assay: ATG_NRF1_CIS: Attagene CIS-FACTORIAL HepG2 Assay for human Nuclear Respiratory Factor 1 (NRF1) Orphan Gene (AID 2282987); settings: HepG2 NRF1 cis-element reporter, Attagene multiplex; actives raise or lower the signal
Outline: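 HepG2 cells transiently transfected with multiple cis-regulated reporter units, exposed 24 h. Reporter mRNAs measured by RT-PCR, fluorescent labelling, HpaI digestion and capillary electrophoresis; bidirectional fitting against DMSO.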

[7] = ATG_NFI_CIS: Attagene CIS-FACTORIAL HepG2 Assay for human Nuclear Factor I (NFI) (AID 2282989); settings: HepG2 cis-regulatory reporter, NFI response element transcription; actives raise or lower the signal
Outline: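 Reporter transcription driven by endogenous transcription factors in HepG2 cells; 24 h treatment. Quantitation by labelled RT-PCR fragments on capillary electrophoresis, gain- or loss-of-signal relative to DMSO.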

[8] = molecular target: Myc proto-oncogene protein (Homo sapiens) (UniProt P01106); assay: ATG_Myc_CIS: Attagene CIS-FACTORIAL HepG2 Assay for human Myelocytomatosis (Myc) Proto-Oncogene Transcription Factor (AID 2282990); settings: HepG2, Attagene cis-reporter transcription factor activity; actives raise or lower the signal
Myc proto-oncogene protein (Homo sapiens), sequence (P01106 whole entry, looked up, the tested form may be a part): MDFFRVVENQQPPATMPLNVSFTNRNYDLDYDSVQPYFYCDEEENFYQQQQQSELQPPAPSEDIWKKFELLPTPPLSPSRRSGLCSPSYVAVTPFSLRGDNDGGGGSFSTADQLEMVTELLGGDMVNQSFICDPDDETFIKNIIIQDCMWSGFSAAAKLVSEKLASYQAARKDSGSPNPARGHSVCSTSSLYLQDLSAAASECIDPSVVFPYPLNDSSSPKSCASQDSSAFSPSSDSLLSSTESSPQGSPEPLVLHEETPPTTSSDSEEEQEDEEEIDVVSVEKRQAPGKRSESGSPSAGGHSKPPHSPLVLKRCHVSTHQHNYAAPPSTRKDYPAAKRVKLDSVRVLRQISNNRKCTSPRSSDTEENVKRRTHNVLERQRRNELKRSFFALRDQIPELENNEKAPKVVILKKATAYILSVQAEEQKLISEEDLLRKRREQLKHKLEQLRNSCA
Outline: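 Read-out: fluorescent reporter mRNA fragments resolved by capillary electrophoresis after RT-PCR. Human HepG2 liver cells carried transfected cis-element reporter units and were dosed for 24 h. Gain or loss of signal fitted relative to DMSO baseline.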

[9] = ATG_NF_kB_CIS: Attagene CIS-FACTORIAL HepG2 Assay for human Nuclear Factor Kappa B (NF-kB) (AID 2282991); settings: HepG2 Attagene cis-factorial NF-kB reporter mRNA; actives raise or lower the signal
Outline: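 HepG2 cells transfected with cis-promoter-driven reporter units, so endogenous transcription factor activity is measured. Reporter mRNA quantified 24 h after dosing by RT-PCR and capillary electrophoresis, with bidirectional fitting against DMSO.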

[10] = ATG_NRF2_ARE_CIS: Attagene CIS-FACTORIAL HepG2 Assay for human Nuclear Factor Erythroid 2 Related Factor 2 (NFR2) response to Antioxidant Response Elements (ARE) (AID 2282992); settings: HepG2 Attagene ARE/NRF2 reporter, transcription factor activity; actives raise or lower the signal;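 for AC50: reporter mRNA level measured by RT-PCR and capillary electrophoresis fluorescence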
Outline: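 HepG2 cells transiently transfected with multiplexed cis-element reporter constructs, 24 h after chemical dosing; reporter mRNA quantified by RT-PCR, fluorescent primer extension, HpaI digestion and capillary electrophoresis. Bidirectional fit relative to DMSO.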

[11] = ATG_Oct_MLP_CIS: Attagene CIS-FACTORIAL HepG2 Assay for human Octamer-Binding Transcription Factor (Oct) (AID 2282993); settings: HepG2 Attagene cis-factorial Oct reporter, mRNA; actives raise or lower the signal
Outline: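 Transfected HepG2 cells, 24 h treatment. Reporter mRNA quantified by RT-PCR–capillary electrophoresis; bidirectional fitting against DMSO.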

[12] = molecular target: Cellular tumor antigen p53 (Homo sapiens) (UniProt P04637); assay: ATG_p53_CIS: Attagene CIS-FACTORIAL HepG2 Assay for human p53 Transcription Factor (AID 2282994); settings: HepG2 p53 cis-element reporter, Attagene mRNA; actives raise or lower the signal
Cellular tumor antigen p53 (Homo sapiens), sequence (P04637 whole entry, looked up): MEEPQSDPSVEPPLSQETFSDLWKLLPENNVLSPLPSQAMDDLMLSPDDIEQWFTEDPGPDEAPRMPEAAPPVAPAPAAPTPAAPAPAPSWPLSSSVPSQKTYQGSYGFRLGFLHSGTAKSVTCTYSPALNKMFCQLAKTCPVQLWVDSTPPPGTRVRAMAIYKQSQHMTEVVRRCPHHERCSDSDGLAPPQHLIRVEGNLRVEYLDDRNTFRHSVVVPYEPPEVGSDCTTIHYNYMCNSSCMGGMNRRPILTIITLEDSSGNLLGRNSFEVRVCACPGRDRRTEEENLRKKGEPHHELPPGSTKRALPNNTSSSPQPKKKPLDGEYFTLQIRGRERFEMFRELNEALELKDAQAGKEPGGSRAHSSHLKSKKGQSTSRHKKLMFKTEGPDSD
Outline: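 HepG2 cells transiently transfected with cis-regulated multiple reporter transcription units, dosed 24 h. Reporter mRNA measured by RT-PCR, 6-FAM primer extension, HpaI digestion and capillary electrophoresis; bidirectional fit relative to DMSO.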

[13] = molecular target: Bile acid receptor (Homo sapiens) (UniProt Q96RI1); assay: ATG_FXR_TRANS: Attagene TRANS-FACTORIAL HepG2 Assay for Farnesoid X Receptor (FXR) (AID 2282979; active = hit-call score of the fitted dose curve at least 0.9, where 1 is the maximum;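 note: hits raise reporter mRNA above DMSO so AC50 marks FXR activation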); settings: HepG2 Attagene TRANS FXR-GAL4 reporter transcription
Bile acid receptor (Homo sapiens), sequence (Q96RI1 whole entry, looked up, the tested form may be a part): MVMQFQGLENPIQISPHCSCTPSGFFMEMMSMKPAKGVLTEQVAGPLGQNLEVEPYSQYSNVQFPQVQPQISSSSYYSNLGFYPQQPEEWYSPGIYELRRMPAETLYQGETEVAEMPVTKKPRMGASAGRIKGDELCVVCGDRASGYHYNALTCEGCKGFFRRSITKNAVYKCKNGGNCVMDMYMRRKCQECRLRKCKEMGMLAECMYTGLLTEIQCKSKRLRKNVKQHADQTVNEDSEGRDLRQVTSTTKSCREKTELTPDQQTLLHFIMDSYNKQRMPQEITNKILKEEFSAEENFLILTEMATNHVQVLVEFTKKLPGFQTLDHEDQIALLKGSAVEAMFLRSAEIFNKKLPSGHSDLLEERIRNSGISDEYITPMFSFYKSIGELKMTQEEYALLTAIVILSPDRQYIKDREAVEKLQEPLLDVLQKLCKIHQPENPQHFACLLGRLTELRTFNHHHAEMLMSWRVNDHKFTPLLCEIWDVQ
Outline: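 After 24 h chemical treatment of transfected HepG2 cells, GAL4-UAS reporter transcripts driven by an exogenous FXR-GAL4 fusion were measured by RT-PCR and capillary electrophoresis. Increases over DMSO were fitted.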

[14] = ATG_M_32_TRANS: Attagene TRANS-FACTORIAL HepG2 Assay for M32 Transcription Factor (Internal Marker) (AID 2282984; active = hit-call score of the fitted dose curve at least 0.9, where 1 is the maximum;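 note: transcript level of a background control reporter unit measured by RT-PCR and capillary electrophoresis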); settings: HepG2 Attagene TRANS M32 internal marker reporter
Outline: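 Capillary electrophoresis of 6-FAM-labelled reporter fragments gives the signal; data fitted for gain over DMSO negative control. Source: HepG2 cells bearing transient multiple reporter transcription units, 24 h exposure.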

[15] = BSK_3C_TissueFactor: BioMAP Diversity Plus: 3C Assay for Tissue Factor Biomarker Activity (AID 2282997); settings: BioMAP 3C HUVEC, tissue factor biomarker readout; actives raise or lower the signal
Outline: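 Endothelial monolayers (human umbilical vein, primary) are dosed, incubated 24 h, and assayed for Tissue Factor by ELISA; DMSO serves as negative control for bidirectional fitting.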

[16] = BSK_3C_uPAR: BioMAP Diversity Plus: 3C Assay for Urokinase-type plasminogen activator receptor (uPAR) Biomarker Activity (AID 2282998); settings: BioMAP 3C HUVEC, uPAR biomarker ELISA; actives raise or lower the signal
Outline: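 Readout: ELISA for surface uPAR. System: human umbilical vein endothelial primary cells, 24 h after chemical exposure. Analysis: bidirectional fit, DMSO baseline.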

[17] = BSK_3C_VCAM1: BioMAP Diversity Plus: 3C Assay for Vascular cell adhesion molecule 1 (VCAM1) Biomarker Activity (AID 2282999); settings: BioMAP 3C HUVEC, VCAM1 ELISA, cytokine-stimulated; actives raise or lower the signal
Outline: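 Human umbilical vein endothelial cells (3C system), biomarker read by ELISA 24 h after dosing; bidirectional fit against DMSO baseline. Cytotoxicity tracked by SRB total-protein staining in parallel cultures at biomarker time.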

[18] = molecular target: Oxysterols receptor LXR-beta (Homo sapiens) (UniProt P55055); assay: ATG_LXRb_TRANS: Attagene TRANS-FACTORIAL HepG2 Assay for human Liver X Receptor beta (LXRb) (AID 2282981; active = hit-call score of the fitted dose curve at least 0.9, where 1 is the maximum); settings: HepG2 Attagene TRANS GAL4-LXRb reporter, mRNA
Oxysterols receptor LXR-beta (Homo sapiens), sequence (P55055 whole entry, looked up, the tested form may be a part): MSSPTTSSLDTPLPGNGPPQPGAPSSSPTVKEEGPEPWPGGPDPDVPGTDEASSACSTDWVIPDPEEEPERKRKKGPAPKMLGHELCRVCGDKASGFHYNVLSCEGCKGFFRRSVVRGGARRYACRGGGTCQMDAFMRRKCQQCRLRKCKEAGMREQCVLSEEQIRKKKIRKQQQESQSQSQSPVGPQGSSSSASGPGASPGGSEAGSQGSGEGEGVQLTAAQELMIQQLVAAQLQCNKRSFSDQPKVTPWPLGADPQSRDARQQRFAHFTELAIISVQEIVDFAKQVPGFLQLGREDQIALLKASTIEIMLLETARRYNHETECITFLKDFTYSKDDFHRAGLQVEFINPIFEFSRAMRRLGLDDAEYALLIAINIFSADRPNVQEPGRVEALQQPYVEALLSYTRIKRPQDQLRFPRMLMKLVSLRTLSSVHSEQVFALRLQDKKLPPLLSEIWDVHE
Outline: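 Gain-of-signal mRNA reporter endpoint, DMSO as negative control. Transiently transfected HepG2 cells carrying the NR-Gal4 chimera and GAL4-UAS reporter units were treated 24 h; transcripts quantified by RT-PCR and capillary electrophoresis fluorescence.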

[19] = molecular target: Glucocorticoid receptor (Homo sapiens) (UniProt P04150); assay: ATG_GR_TRANS: Attagene TRANS-FACTORIAL HepG2 Assay for human Glucocorticoid Receptor (GR) (AID 2282978; active = hit-call score of the fitted dose curve at least 0.9, where 1 is the maximum;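 note: activators score as hits since higher reporter transcript over DMSO is fitted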); settings: HepG2 Attagene TRANS GR reporter, mRNA transcription
Glucocorticoid receptor (Homo sapiens), sequence (P04150 whole entry, looked up, the tested form may be a part): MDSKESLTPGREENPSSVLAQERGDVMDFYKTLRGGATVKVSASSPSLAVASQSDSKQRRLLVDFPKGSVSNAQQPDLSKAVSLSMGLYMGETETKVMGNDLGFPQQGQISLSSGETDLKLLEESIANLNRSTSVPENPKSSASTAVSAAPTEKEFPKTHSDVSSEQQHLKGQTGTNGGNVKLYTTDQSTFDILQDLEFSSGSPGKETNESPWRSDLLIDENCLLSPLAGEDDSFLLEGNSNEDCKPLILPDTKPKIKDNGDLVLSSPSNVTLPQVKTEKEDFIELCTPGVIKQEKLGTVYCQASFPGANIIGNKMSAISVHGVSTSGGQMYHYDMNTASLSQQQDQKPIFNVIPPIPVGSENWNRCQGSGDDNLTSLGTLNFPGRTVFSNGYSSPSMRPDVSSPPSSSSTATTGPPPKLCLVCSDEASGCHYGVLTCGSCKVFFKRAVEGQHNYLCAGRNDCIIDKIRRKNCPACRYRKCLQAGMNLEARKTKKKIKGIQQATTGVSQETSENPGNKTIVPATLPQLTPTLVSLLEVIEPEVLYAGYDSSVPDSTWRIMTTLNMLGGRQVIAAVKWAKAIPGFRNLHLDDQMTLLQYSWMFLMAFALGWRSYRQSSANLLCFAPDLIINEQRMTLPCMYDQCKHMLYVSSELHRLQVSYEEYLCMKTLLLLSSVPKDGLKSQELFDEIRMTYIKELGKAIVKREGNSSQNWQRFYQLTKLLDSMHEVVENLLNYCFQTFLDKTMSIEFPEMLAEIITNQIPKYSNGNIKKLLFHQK
Outline: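 HepG2 cells transiently transfected with GAL4-UAS reporter units and exogenous GR-Gal4 chimera, dosed 24 h. Reporter mRNA by RT-PCR, FAM labeling, HpaI digest and capillary electrophoresis; gain-of-signal fit versus DMSO.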

[20] = molecular target: Hepatocyte nuclear factor 4-alpha (Homo sapiens) (UniProt P41235); assay: ATG_HNF4a_TRANS: Attagene TRANS-FACTORIAL HepG2 Assay for human Hepatocyte Nuclear Factor 4 alpha (HNF4a) (AID 2282982; active = hit-call score of the fitted dose curve at least 0.9, where 1 is the maximum); settings: HepG2 HNF4a transactivation reporter, mRNA readout
Outline: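 Gain-of-signal mRNA induction, relative to DMSO vehicle, was read after 24 h compound treatment of HepG2 cells bearing transfected GAL4-UAS reporters. Detection used RT-PCR, 6-FAM primer extension and capillary electrophoresis.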

Measured: AC50

Cc1cc(O)c(C)c(C)c1O
inactive: [1] | [2] | [3] | [4] | [5] | [6] | [7] | [8] | [11] | [12]
active: [9] 50.7 µM | [10] 18.8 µM

C=C1CC/C=C(\C)CC[C@@H]2[C@@H]1CC2(C)C
active: [10] 100 µM | [15] 16.8 µM | [16] 33.9 µM | [17] 30.1 µM
not listed: [2] | [18] | [19] | [20]
inactive: all other assays above

C1COCO1
inactive: [1] | [18] | [3] | [14] | [5] | [6] | [7] | [8] | [9] | [10] | [11]

CCCCCCCC(=O)N(C)C
inactive: [1] | [2] | [14] | [4] | [5] | [7] | [10] | [11] | [12]

CCCCC(CC)COCCO (configuration not stated)
not listed: [2] | [4] | [13] | [15] | [16] | [17] | [18] | [20]
inactive: all other assays above

CCCCCCCCOS(=O)(=O)O
not listed: [2] | [4] | [14] | [15] | [16] | [17] | [18] | [20]
inactive: all other assays above

O=C(O)c1ccccc1O
inactive: [1] | [2] | [18] | [14] | [5] | [6] | [7] | [8] | [10] | [11]

COC(=O)C(C)Oc1ccc(Oc2ncc(C(F)(F)F)cc2Cl)cc1 (configuration not stated)
active: [6] 137 µM
not listed: [9] | [13] | [15] | [16] | [17] | [19]
inactive: all other assays above

O=C(O)c1cc2ccccc2cc1O
not listed: [2] | [12] | [13] | [15] | [16] | [17] | [19]
inactive: all other assays above

Cc1cc(O)c2c(c1)C(=O)c1cc(O)cc(O)c1C2=O
active: [7] 8.34 µM | [9] 17.4 µM | [10] 4.77 µM | [11] 8.59 µM
not listed: [13] | [14] | [15] | [16] | [17] | [19]
inactive: all other assays above

C=CC(=O)OCC(CO)(COC(=O)C=C)COC(=O)C=C
active: [5] 180 µM | [15] 0.137 µM | [16] 0.443 µM | [17] 0.0478 µM
inactive: [1] | [20] | [3] | [4] | [6] | [7] | [8] | [10] | [11]

O=C1CCCCCCCCCCCC(=O)OCCO1
inactive: [1] | [19] | [18] | [20] | [14] | [4] | [5] | [6] | [7] | [10] | [11]

Brc1cc(Br)cc(Br)c1
not listed: [2] | [6] | [12] | [15] | [16] | [17] | [18]
inactive: all other assays above

CN(C)c1ccc(C=O)cc1
not listed: [2] | [4] | [14] | [15] | [16] | [17]
inactive: all other assays above

OC[C@H]1O[C@@H](O[C@H]2[C@H](O)[C@@H](O)[C@H](O)O[C@@H]2CO)[C@H](O)[C@@H](O)[C@H]1O
inactive: [19] | [13] | [4] | [5] | [6] | [8] | [9] | [10] | [11] | [12]

CC(=O)CC(=O)N(C)C
not listed: [1] | [2] | [7] | [9] | [15] | [16] | [17] | [18]
inactive: all other assays above

CC(C)Cc1ccc(C(C)C(=O)O)cc1 (configuration not stated)
not listed: [2] | [3] | [13] | [18] | [19]
inactive: all other assays above

C=C(C)C(=O)OCCOCCOC(=O)C(=C)C
inactive: [1] | [3] | [14] | [5] | [6] | [7] | [8] | [9] | [10] | [11]

CCO[Si](CCC#N)(OCC)OCC
not listed: [1] | [2] | [12] | [15] | [16] | [17]
inactive: all other assays above

NC(=O)c1cccnc1
not listed: [1] | [2] | [3] | [9] | [15] | [16] | [17] | [18]
inactive: all other assays above

C=C1CC[C@H]2O[C@]2(C)CC[C@@H]2[C@@H]1CC2(C)C
not listed: [1] | [15] | [16] | [17] | [20]
inactive: all other assays above
